Bioassay records as filed in PubChem BioAssay.
SARS PLP yeast – qHTS of Yeast-based Assay for SARS-CoV PLP; Potency, µM (titrated, usually from 32.9 µM), inactives show at the highest dose activity, positive = growth rescue, actives largely listed as activators; AID 485353, 2010; S. cerevisiae expressing SARS-CoV PLpro, growth rescue; actives 0.19% (n = 330,000); further: 0% is about no effect; nearly all actives have a fitted effect of over 55% in size
Pf growth 96h – Primary qHTS for delayed death inhibitors of the malarial parasite plastid, 96 hour incubation. P. falciparum luciferase reporter growth, 96 h. Potency, µM (doses to about 28.7 µM), for inactives: at the top dose activity change, negative = inhibition, usual class: inhibitors. actives 6.9% (n = 320,000). AID 504834, 2011; active means well fitted inhibition curve with a large enough effect; inconclusive means small, poorly fitted or top-dose-only effect, or another doubt; inactive means no such curve, though single readings can be large or run the other way; further: on the % scale 0 is the no-effect control and ±100 the full control effect
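Cell-based qHTS: luciferase-tagged P. falciparum in erythrocytes (2% hematocrit, 0.05% parasitemia final) incubated with compounds for 96 hours, 37 C, 5% CO2; luciferase detection reagent then added and luminescence measured.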
Pf growth 48h – Primary qHTS for delayed death inhibitors of the malarial parasite plastid, 48 hour incubation | actives 5.9% (n = 310,000) | P. falciparum luciferase growth in erythrocytes, 48 h | Potency, µM (top dose mostly 28.7 µM), inactives show at the top dose activity change, negative = inhibition, actives largely listed as inhibitors; active means well fitted inhibition curve with a large enough effect; inconclusive means small, poorly fitted or top-dose-only effect, or another doubt; inactive means no such curve, though single readings can be large or run the other way; further: on the % scale 0 is the no-effect control and ±100 the full control effect
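Growth was read as firefly luciferase luminescence after a 48 h, 37 C, 5% CO2 exposure of compounds to reporter-bearing P. falciparum cultures (0.1% parasitemia, 2% hematocrit final) in Albumax-supplemented RPMI 1640.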
NS1 inh – qHTS Assay for Inhibitors of Influenza NS1 Protein Function | Potency, µM (titrated, usually from 46.1 µM), without a hit: at the highest dose activity, positive = more growth | actives 0.4% (n = 270,000); further: actives are rising curves; nearly all actives have a fitted effect of over 50% in size
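Read-out: OD600 growth recovery of NS1-expressing budding yeast. Cells grown overnight at 30C in -URA glucose medium, washed, resuspended and diluted 1:100 in 2% galactose assay medium, pH 6.0. Same strain lacking NS1 served as positive control.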
Active calls of the source: *; i = inactive; ? = inconclusive; nt = not tested or not shown. Most compounds without a hit are left out; they make up all but 10% or so of the library. Unless noted, the call rests on the fitted dose curve. Potency means the concentration at half of the fitted maximal effect.

SMILES	SARS PLP yeast	Pf growth 96h	Pf growth 48h	NS1 inh
Cc1ccc(C(=O)NC(=S)N(C)C2CCCCC2)cc1Br	-11.4%	?	?	10.3%
CN(C)CC/C=C1/c2ccccc2Sc2ccc(Cl)cc21	5.3%	?	10.4µM*	-7.1%
CC1CCCN(C(=O)C(C)Nc2cc(Cl)ccc2N2CCOCC2)C1 (stereo unspecified)	5.1%	0.657µM*	?	-0.3%
CCOC(=O)CCNC(=O)N1CCCC(N2CCN(c3ccc(OC)cc3)CC2)C1 (stereo unspecified)	1.2%	2.94µM*	-2.0%	7.2%
CCNS(=O)(=O)c1ccc(NC(=O)c2ccc(Cn3cc(Br)cn3)o2)cc1	-8.0%	11.7µM*	-24.5%	-10.2%
COc1ccc(NC(=O)CC(Cc2ccccc2)C(=O)O)cc1 (stereo unspecified)	2.3%	4.2%	-3.8%	-1.2%
O=C(CN1CCC(n2nnc3cc(F)ccc32)CC1)Nc1ccccc1N1CCOCC1	-0.1%	-17.0%	1.65µM*	-40.2%
Cc1sc2ncnc(N3CCC(C(=O)Nc4cc(S(C)(=O)=O)ccc4Cl)CC3)c2c1C	2.2%	?	9.28µM*	nt
CC(C)(C)C(=O)NC1(C(F)(F)F)NC(=O)N(c2ccc(F)cc2)C1=O (stereo unspecified)	-0.5%	11.7µM*	-12.0%	0.2%
CCNc1nc(NCC)nc(-n2nc(C)cc2C)n1	-2.5%	2.08µM*	4.15µM*	-16.6%
N[C@@H](Cc1ccc(F)cc1)C(=O)O	nt	nt	nt	-18.1%
Cc1ccc(S(=O)(=O)Cn2nnnc2C(CC(C)C)N2CCN(C)CC2)cc1 (stereo unspecified)	0.4%	i	?	-0.5%
CCCOc1ccccc1Cn1c(=O)oc2ccccc21	-3.3%	?	12.7%	-11.8%
O=[N+]([O-])c1cnn(-c2nc(-c3ccco3)cc(C(F)(F)F)n2)c1	0.7%	11.7µM*	-8.1%	nt
NNC(=S)NCc1ccccc1	3.4%	9.28µM*	?	7.3%
CCOC(=O)C1CCCN(S(=O)(=O)c2ccc(-c3cc(C)no3)s2)C1 (stereo unspecified)	3.5%	?	?	-20.0%
Cc1cc(C(=O)CSc2nnc(-c3ccccc3)n2C)c(C)n1C	4.5%	-0.5%	-2.0%	?
CN(c1nc2ccccc2nc1Cl)S(=O)(=O)c1ccccc1	-3.3%	40.4%	35.4%	-5.4%
COc1cc2[nH]c(C(=O)N3CCC(Cc4ccccc4)CC3)cc2c(OC)c1OC	-5.8%	3.7µM*	3.29µM*	1.3%
COC(=O)CCC(NC(=O)c1cc(C)oc1C)C(=O)OC (stereo unspecified)	22.7%	10.4µM*	12.1%	3.0%
CCc1nc2c(c(=O)c3ccccc3n2C)c(=O)n1-c1ccc(F)cc1	-22.4%	?	27.9%	10.5%
COc1ccccc1CN1CCN(Cc2nc(Cc3ccccc3)no2)CC1	0.5%	11.7µM*	?	-1.3%
Cc1ccc(S(=O)(=O)NCc2ccc(C(=O)N3CCN(c4ccccc4)CC3)cc2)cc1	4.6%	-6.2%	?	-10.5%
COc1ccccc1C(=O)Nc1ccccc1N1CCN(C(=O)c2ccc(Cl)cc2)CC1	nt	?	8.28µM*	9.4%
CSc1ccc(S(=O)(=O)NCC(=O)OCC(=O)N2CCCC2=O)cc1[N+](=O)[O-]	2.2%	20.2%	-0.5%	nt
SMILES	SARS PLP yeast	Pf growth 96h	Pf growth 48h	NS1 inh
CCNC(=S)N(CCc1cccc(C)c1)Cc1cc2cc(OC)c(OC)cc2[nH]c1=O	17.8%	-4.5%	?	13.5%
Cc1cc2c(C)cc(=O)[nH]c2cc1NC(=O)CCl	0.3%	8.28µM*	?	5.9%
COc1ccc(C(=O)Nc2ccccc2C(=O)O)cc1Cl	-11.8%	-11.7%	21.8%	-13.9%
Fc1ccc(N2CCN(c3nc(-c4ccco4)cc(C(F)(F)F)n3)CC2)cc1	-2.2%	-3.1%	8.1%	-35.5%
COc1ccccc1/C=C/C(=O)NC(=S)N(C)C1CCCCC1	-1.2%	-5.7%	?	23.5%
COc1cc(C2CC(=O)Oc3c(C(CCN4CCN(c5ccccc5)CC4)c4ccc(N(C)C)cc4)c(OC)cc(OC)c32)cc(OC)c1OC (stereo unspecified)	0.4%	4.15µM*	4.15µM*	-31.4%
CCN(C(=O)CSc1nnc(CNc2cccc(OC)c2)n1C1CCCCC1)C1CCS(=O)(=O)C1 (stereo unspecified)	1.1%	4.15µM*	?	?
[N-]=[N+]=NCC(=O)c1c[nH]c(=O)[nH]c1=O	nt	nt	nt	-10.4%
COc1ccc(S(=O)(=O)NCc2ccc(C(=O)N3CCc4ccccc4C3)cc2)cc1	6.5%	6.57µM*	?	-9.6%
CCCCNS(=O)(=O)c1ccc2c(c1)oc(=O)n2CC(=O)OCC	-0.3%	?	nt	8.0%
COCCNC(=O)C(c1ccc(F)cc1)N(C(=O)CCC(=O)Nc1ccccn1)c1cccc(C)c1 (stereo unspecified)	0.9%	?	-16.4%	8.9%
CCOc1ccc(-n2cc(C(=O)Nc3cccc(Cl)c3)c3cc(OC)c(OC)cc3c2=O)cc1	-1.8%	45.4%	nt	20.9%
COc1ccccc1NC(=O)COC(=O)CCC(=O)c1cccs1	-0.6%	?	4.9%	nt
CCOC(=O)C1CCN(c2nc(C)cc(C)c2C#N)CC1	0.3%	1.5%	16.3%	-2.1%
COc1ccc(CCNC(=O)Cc2cccs2)cc1	-0.3%	69.7%	-16.7%	3.8%
COC(=O)C1CCN(Cc2cn(-c3ccccc3)nc2-c2ccc3c(c2)OCO3)CC1	0.1%	?	?	-0.7%
COc1ccc(S(=O)(=O)N2CCN=C2SCc2cccc(F)c2)cc1	0.9%	?	2.4%	-19.6%
CC(NC(=O)Nc1cccc(Cl)c1)C(c1cccs1)N1CCCC1 (stereo unspecified)	26.6%	9.28µM*	?	35.1%
Cc1ccc(S(=O)(=O)Cn2nnnc2C(CC(C)C)N2CCN(c3ccccc3)CC2)cc1 (stereo unspecified)	-13.2%	33.3%	7.38µM*	1.0%
CCN(Cc1ccccc1)S(=O)(=O)c1cc(C(=O)NCC2CCCCC2)ccc1OC	2.1%	11.7µM*	?	14.9%
O=C(O)CNC(=S)NCc1ccccc1	1.1%	20.4%	13.1µM*	14.1%
COc1ccc(CNC(=O)Cn2nc(C)c3c(C)n(-c4ccc(C)cc4)nc3c2=O)cc1OC	2.1%	?	?	-1.3%
